Results: PubChem BioAssay (NCATS)
Records with an inconclusive call do not appear. The source made the active and inactive calls. Unless noted, the call rests on the fitted dose curve; in most records, active means well fitted curve in the direction sought with a large enough effect; inconclusive means small, poorly fitted or top-dose-only effect, or another doubt; inactive means no such curve, though single readings can be large; an effect the other way counts as inactive or inconclusive.

What was measured:
[1] = Cellular Toxicity (caspase-3) HepG2 (AID 654);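 further: cells exposed to compound for 16 hours before reading; 0% = DMSO alone and 100% = caspase signal from 100 µM tamoxifen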
In short: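 Cells plated 5 hr at 37 °C, compound added, incubated 16 hr at 37 °C. Caspase-Glo 3/7 reagent followed, 20 min at room temperature, then luminescence read. Activation scored as signal increase; AC50 from Hill fit.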

[2] = Cellular Toxicity (caspase-3) Jurkat (AID 655); settings: Jurkat caspase-3 activation, luminescence, DMSO = 0%, tamoxifen = 100%; at 92.2 µM (top of the series);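 further: cells exposed to compound for 16 h at 37 °C before reading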
In short: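 Jurkat cells (5000/well) in complete medium exposed 16 h at 37 C; caspase-3/7 activity read by Caspase-Glo luminescence after 20 min at room temperature. Normalized to DMSO and 100 uM tamoxifen; AC50 from Hill fits.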

[3] = Cellular Toxicity (caspase-3) HUV-EC-C (AID 656)
In short: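 HUV-EC-C cells (1000/well) in complete medium, compound-treated 16 h at 37 °C; caspase-3/7 activity read by Caspase-Glo 3/7 luminescence. Normalized to DMSO (basal) and 100 uM tamoxifen (100%); AC50 from Hill-equation concentration-response fits.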

[4] = Cellular Toxicity (caspase-3) SHSY5Y (AID 657)
In short: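 SH-SY5Y human neuroblastoma cells, 1500/well, exposed to compound for 16 hours at 37 °C in complete medium. Caspase-3/7 activity read by Caspase-Glo luminescence after 1 hr at room temperature, normalized to DMSO and 10 uM staurosporine; AC50 from Hill fit.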

[5] = Cellular Toxicity (caspase-3) BJ (AID 658);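 further: 0% = DMSO basal and 100% = 10 µM staurosporine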
In short: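 Readout: Caspase-Glo 3/7 luminescence increase in BJ cells after 16 hr treatment at 37 °C. Staurosporine and tamoxifen served as positive controls; AC50 values came from Hill modelling of data normalized to DMSO and 10 uM staurosporine.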

[6] = Cellular Toxicity (caspase-3) MRC-5 (AID 659);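 further: 0% = DMSO basal and 100% = 10 µM staurosporine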
In short: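 Concentration-dependent caspase 3/7 activation is measured in human normal lung fibroblasts (MRC-5) following 16-hour treatment. AC50 values come from standard Hill-equation modeling of luminescence normalized to DMSO and 10 uM staurosporine.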

[7] = Cellular Toxicity (caspase-3) SK-N-SH (AID 661);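 further: 0% = DMSO basal and 100% = 10 µM staurosporine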
In short: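 Human neuroblastoma SK-N-SH, 1500 cells/well, 5 hr pre-incubation, then compound 16 hr, 37 °C. Caspase-Glo 3/7 reagent, 1 hr RT, luminescence. Norm. to DMSO/10 uM staurosporine; Hill-fit AC50.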

[8] = Cellular Toxicity (caspase-3) H-4-II-E (AID 663);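 further: cells exposed to compound for 16 hr before readout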
In short: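 Apoptosis induction is scored as increased luminescence from caspase 3/7 substrate cleavage in rat hepatoma H-4-II-E cells exposed to compound for 16 hr. Activity is scaled between DMSO and 100 uM tamoxifen.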

[9] = Cellular Toxicity (caspase-3) Hek293 (AID 664);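 further: cells exposed to compound for 16 h at 37 °C before readout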
In short: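 Cells plated, 5 hr at 37 °C; compounds added; 16 hr at 37 °C; Caspase-Glo 3/7 reagent, 20 min RT; luminescence read. Activation expressed relative to DMSO and 100 uM tamoxifen, AC50 by Hill model.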

[10] = Cellular Toxicity (caspase-3) NIH 3T3 (AID 666);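 further: caspase signal read after 16 h compound exposure; 0% = DMSO basal and 100% = 100 µM tamoxifen stimulation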
In short: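 Luminescence from aminoluciferin released by caspase-3/7 cleavage of a peptide substrate served as read-out. Mouse fibroblast NIH 3T3 cells were exposed to compounds over a concentration range for 16 hours, and AC50 values came from standard Hill modelling.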

[11] = Cellular Toxicity (caspase-3) Renal Proximal Tubule (AID 667); settings: renal proximal tubule cells; at 91.7 µM (top of the series), primary cells freshly taken from rat, solvent-only wells 0%, staurosporine 100% unless noted;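 further: cells exposed to compound for 16 hours at 37 °C before detection; 0% = DMSO basal and 100% = 10 µM staurosporine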
In short: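 Freshly isolated primary rat kidney proximal tubule cells, 1000/well, treated 16 hr at 37 °C, then Caspase-Glo 3/7 luminescence after 1 hr. Normalized to DMSO and 10 uM staurosporine; AC50 from Hill fit.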

[12] = Cell Viability - LYMP2-001 (AID 921);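 further: cells exposed to compound for 24 h at 37 °C; 0% = DMSO only and full inhibition = tetraoctylammonium bromide control wells; nearly all actives have a fitted effect of over 70% in size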
In short: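 Human lymphoblastoid LYMP2-001 cells, 2500 per well, in complete medium, treated 24 h at 37 C. Viability from cellular ATP by CellTiter-Glo luminescence; AC50 from Hill-equation fits of qHTS concentration-response.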

[13] = MultiTox-Fluor Cytotoxicity Assay - LYMP1-001 - Dead Cells (AID 946);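 further: 0% = DMSO and 100% = tetraoctylammonium bromide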
In short: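 Seed 2500 LYMP1-001 cells/well, incubate 5 hr at 37 C; add compound, 16 hr at 37 C; add MultiTox-Fluor reagent, 60 min RT; read dead-cell fluorescence Ex/Em=485/520. Normalize to DMSO and 15 uM tetraoctylammonium bromide.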

[14] = Cell Viability - LYMP1-002 - Assay at 16 hr (AID 948);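 further: 0% = DMSO alone and full effect = 92 µM tetraoctylammonium bromide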
In short: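 LYMP1-002 human lymphoblastoid cells, 2500/well, were treated with compounds for 16 hr at 37 C in complete medium. Viability was read as intracellular ATP by CellTiter-Glo luminescence, and AC50 was derived from a Hill fit to concentration-response data.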

[15] = molecular target: Peroxisome proliferator-activated receptor alpha (Homo sapiens) (UniProt Q07869); assay: qHTS assay for small molecule agonists of the peroxisome proliferator-activated receptor alpha (PPARalpha) signaling pathway (AID 651778); settings: PathHunter PPARalpha complementation, chemiluminescence, 6 h; hits give high values; further: % of control where 0% means no effect
In short: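 Chemiluminescence from complemented enzyme reported PPARalpha activation in cells after 6 hr of compound treatment at 37 C. The detection reagent was incubated for 60 min at room temperature, and compounds were scored as agonists.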

[16] = qHTS assay for small molecule agonists of the antioxidant response element (ARE) signaling pathway measured by Nrf2-dependant transcriptional activity (AID 720636; active means well fitted curve in the direction sought with a large enough effect in the repeat runs; an effect the other way counts as inactive or inconclusive;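 further: HepG2 cells with an ARE-driven luciferase reporter; % of control where 0% means no effect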)
In short: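 HepG2 ARE-luc reporter line, 1% dialyzed FBS; 6 hr attachment at 37 C, compound pinned in, 16 hr at 37 C/5% CO2; ONE-Glo, 30 min RT, luminescence read.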

[17] = qHTS assay for small molecule agonists of the antioxidant response element (ARE) signaling pathway measured by Nrf2-dependant transcriptional activity - cell viability counter screen (AID 720653; active means well fitted curve in the direction sought with a large enough effect in the repeat runs; an effect the other way counts as inactive or inconclusive; further: on the % scale 0 is the no-effect control and ±100 the full control effect); settings: ARE-bla HepG2 viability, CellTiter-Glo ATP luminescence, 16 h; hits give low values
In short: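 Cytotoxicity counter screen: intracellular ATP quantified by CellTiter-Glo luminescence in the same ARE-bla HepG2 plates, after 16 h compound exposure and a 2 h beta-lactamase substrate step.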

[18] = qHTS assay for cell viability of HEK293 cells (AID 743288); settings: ATP luminescence (CellTiter-Glo), 18 h; max response: hits give low values; further: on the % scale 0 is the no-effect control and ±100 the full control effect; nearly all actives have a fitted effect of over 50% in size
In short: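 Parental HEK293 cells, 2,000 per well, preincubated at least 5 h at 37 C, then exposed to compounds in DMSO for 18 h at 37 C. Viability by CellTiter-Glo ATP luminescence after 30 min at room temperature.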

[19] = qHTS assay for cell viability of the p53RE-bla HCT-116 cell line (AID 743292); further: on the % scale 0 is the no-effect control and ±100 the full control effect; nearly all actives have a fitted effect of over 55% in size
In short: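 Luminescent ATP quantitation (CellTiter-Glo) served as the viability read-out; reagent was added after 16 h compound exposure at 37 C and read after 30 min at room temperature. Cells: p53RE-bla HCT-116, 4,000 per well.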

[20] = qHTS assay for small molecule activators of the human pregnane X receptor (PXR) signaling pathway (AID 720659; call rule not given here; further: 0% is about no effect)

Peroxisome proliferator-activated receptor alpha (Homo sapiens), sequence (Q07869 whole entry, looked up): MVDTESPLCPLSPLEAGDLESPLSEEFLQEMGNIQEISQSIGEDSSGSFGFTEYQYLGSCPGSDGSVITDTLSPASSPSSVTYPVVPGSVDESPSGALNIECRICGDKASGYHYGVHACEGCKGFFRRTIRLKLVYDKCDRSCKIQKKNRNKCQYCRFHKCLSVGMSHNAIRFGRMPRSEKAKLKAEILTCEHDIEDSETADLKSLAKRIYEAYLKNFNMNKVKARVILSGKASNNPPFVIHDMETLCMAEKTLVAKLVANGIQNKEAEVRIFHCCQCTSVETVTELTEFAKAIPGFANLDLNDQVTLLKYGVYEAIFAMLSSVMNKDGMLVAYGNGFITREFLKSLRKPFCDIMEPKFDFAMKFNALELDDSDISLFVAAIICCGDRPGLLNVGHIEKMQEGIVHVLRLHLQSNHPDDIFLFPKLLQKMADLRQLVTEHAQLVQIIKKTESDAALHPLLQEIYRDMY

C/C=C/c1ccc2c(c1)OCO2
inactive: outcome [1] | caspase-3 activation [2] 2.64% | outcome [3] | outcome [4] | outcome [5] | outcome [6] | outcome [7] | outcome [8] | outcome [9] | outcome [10] | caspase-3 activation [11] -4.01% [at 91.7 µM] | Potency [12] | Potency [13] | Potency [14] | max response [15] -6.18% | outcome [16] | max response [17] -6.6% | max response [18] -1.69% | Potency [19] | outcome [20]

C=CCc1ccc2c(c1)OCO2
inactive: outcome [1] | caspase-3 activation [2] 1.31% | outcome [3] | outcome [4] | outcome [5] | outcome [6] | outcome [7] | outcome [8] | outcome [9] | outcome [10] | caspase-3 activation [11] -2.37% [at 91.7 µM] | Potency [12] | Potency [13] | Potency [14] | max response [15] -3.48% | outcome [16] | max response [17] -4.7% | max response [18] -8.48% | Potency [19] | outcome [20]
